About 83,000 compounds went through this panel and 20% of them were active in at least one assay; those are over-represented in the sample as a whole.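 Interpretation: 100, growth as untreated; towards 0, rising growth inhibition; 0, no net growth; 0 to -100, cell death. Compounds scoring below 10 were considered active.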 Values without a mark were called inactive. Active and inactive are the calls of the source.

Common to all, as to assay: NCI-60 one-dose screen, 48 h (100 = growth as untreated, 0 = no growth, -100 = all killed)
Common to all, as to conditions: 10 µM unless noted

For experiment [1], the system named is HCT-15 colon.
The subject of experiment [2] is HT29 colon.
The test system of experiment [3] is SNB-75 CNS.
Experiment [4] relates to SNB-19 CNS.
Experiment [5] has as its system U251 CNS.
Experiment [6] relates to PC-3 prostate.
Experiment [7] concerns SK-MEL-5 melanoma.
Experiment [8] concerns UACC-62 melanoma.
Experiment [9] has as its system LOX IMVI melanoma.
The subject of experiment [10] is SK-MEL-28 melanoma.
In experiment [11] the test system is SK-MEL-2 melanoma.
Experiment [12] relates to EKVX NSCLC.
The subject of experiment [13] is SN12C renal.
For experiment [14], the system named is UO-31 renal.
Experiment [15] deals with TK-10 renal.
In experiment [16] the test system is ACHN renal.
The subject of experiment [17] is CAKI-1 renal.
Experiment [18] has as its system A498 renal.
Experiment [19] deals with CCRF-CEM leukemia.
Experiment [20] has as its system MOLT-4 leukemia.

As to `Nc1nc(=O)n([C@H]2C[C@H](O)[C@@H](CO)O2)cc1C=O`, the growth in [1] is 107%; in experiment [2] it was 101%; in experiment [3], 122%; in experiment [4] it was 106%; in experiment [5], 106%; in experiment [6] it was 45%. For the same molecule, the growth in experiment [7] was 101%; in [8], 106%; in experiment [9], 106%; in [10], 108%; in [11] it was 109%; in [12] it was 112%. Besides, the growth is -19.5% (active) in experiment [13]; 101% in experiment [14]; 108% in experiment [15]; 107% in experiment [16]; 82.1% in experiment [17]; 121% in [18]. The growth in [19] is 57.7%; in experiment [20] it was 92%.
With `C=C1CCc2nc(SCC(=O)O)ccc2N1`, the growth in [1] is 99.1%; in experiment [2] it was 109%; in experiment [3], 85.1%; in experiment [4], 92.7%; in experiment [5] it was 112%; in [6] it was 104%. In addition, the growth in experiment [7] is 101%; in [8], 93.2%; in [9], 96.9%; in experiment [10], 106%; in experiment [11], 104%; in experiment [12] it was 101%. Moreover, the growth in experiment [13] is 97.1%; in experiment [14], 91.1%; in [15], 100%; in experiment [16], 102%; in experiment [17] it was 97.3%; in experiment [18] it was 85.7%. Further, the values for the growth in experiment [19] and in experiment [20] were 96.9% and 97.5%, respectively.
For `Cc1[nH]c(C(=O)Nc2ccccc2OCc2cccc(C(=O)NC3CCCNC3)c2)c(Cl)c1Cl` (stereo not given), the growth is -84.2% (active) in experiment [1]; -58.9% (active) in [2]; 84.1% in experiment [3]; -80.4% (active) in [4]; -57.6% (active) in [5]; -82.2% (active) in [6]. In addition, the growth in experiment [7] was -22.9% (active); in experiment [8] it was -84.4% (active); in experiment [9], -89.8% (active); in experiment [10] it was -84.9% (active); in experiment [11], 102%; in experiment [12], -80.4% (active). Moreover, the growth in [13] was -72.9% (active); in [14], -13% (active); in experiment [15], -75% (active); in experiment [16], -86.8% (active); in experiment [17], -91.3% (active); in experiment [18], 66.2%. For the same molecule, the growth is 2.33% (active) in experiment [19] and -25.3% (active) in experiment [20].
As to `Nn1c(=O)n(-c2cccc(C(F)(F)F)c2)c(=O)c2cc(-c3ccc(F)cc3F)ccc21`, the growth is 10.6% in experiment [1]; 60.8% in [2]; -16.5% (active) in experiment [3]; 9.55% (active) in [4]; 5.07% (active) in experiment [5]; -3.92% (active) in [6]. Also, the growth in experiment [7] is -51.6% (active); in experiment [8] it was 1.73% (active); in experiment [9], 0.654% (active); in experiment [10], 28%; in [11], -21.5% (active); in [12], 3.55% (active). Moreover, the growth is 1.86% (active) in experiment [13]; 5.45% (active) in experiment [14]; 7.05% (active) in [15]; 0.86% (active) in experiment [16]; -12.5% (active) in experiment [17]; -20.6% (active) in experiment [18]. The growth in experiment [19] is 13.3%; in experiment [20], 4.48% (active).
For `Cc1ccc(C(=O)Nc2ccc(CNCCN3CCNCC3)c(C(F)(F)F)c2)cc1C#Cc1cnc2cccnn12`, the growth in experiment [1] was 14.1%; in experiment [2] it was 5.76% (active); in experiment [3], 42.5%; in experiment [4], 8.65% (active); in experiment [5] it was -6.31% (active); in experiment [6], 23.8%. Besides, the growth in experiment [7] is -87.1% (active); in experiment [8], -41% (active); in experiment [9] it was -86.1% (active); in experiment [10] it was -68% (active); in experiment [11], 64%; in experiment [12], 29.6%. Moreover, the growth is 76.2% in experiment [13]; 76.7% in experiment [14]; 129% in [15]; 57% in [16]; 75.9% in experiment [17]; -33.4% (active) in experiment [18]. In addition, the growth was -39.7% (active) in experiment [19] and -49.5% (active) in experiment [20].
As to `Cc1c(C(=O)/C=C/c2ccc(Cl)cc2)nnn1-c1ccc2oc(=O)ccc2c1`, the growth in experiment [1] is 87.3%; in [2], 101%; in experiment [3] it was 104%; in [4], 96.3%; in [5], 96.7%; in experiment [6], 92%. The growth was 97.7% in experiment [7]; 83.6% in [8]; 80.7% in experiment [9]; 106% in experiment [10]; 110% in experiment [11]; 91.2% in experiment [12]. Besides, the growth in experiment [13] was 92.3%; in experiment [14], 73.4%; in [15] it was 104%; in experiment [16], 94.6%; in [17], 88.6%; in experiment [18], 103%. The figures for the growth in experiment [19] and in [20] were 92.3% and 98.9%, respectively.
As to `COc1cc(NC(=O)Nc2cccc(-c3cc(=O)c4c(OC)c(OC)c(OC)cc4o3)c2)cc(OC)c1OC`, the growth was 32.7% in [1]; 46% in experiment [2]; -0.583% (active) in experiment [3]; 46.9% in experiment [4]; 27.5% in [5]; 44.8% in experiment [6]. Besides, the growth in [7] is 43%; in experiment [8] it was 48.4%; in experiment [9], 24.7%; in experiment [10], 53.5%; in [11] it was 49.3%; in experiment [12], 62.2%. Also, the growth in experiment [13] is 38.5%; in experiment [14] it was 24.7%; in [15], 64.9%; in experiment [16], 56.1%; in experiment [17], 35.4%; in experiment [18] it was 19.1%. The growth in experiment [19] was 35.4%; in experiment [20] it was 32.1%.
On to `COc1ccc(C2CC(c3cccc(OCCCCOc4cccc(C5=NOC(c6ccc(OC)cc6)C5)c4)c3)=NO2)cc1` (stereo not given), for which the growth in experiment [1] is 77.3%; in [2], 69.8%; in [3] it was 101%; in experiment [4] it was 92%; in experiment [5], 77.3%; in experiment [6], 99.8%. For the same molecule, the growth is 97.5% in [7]; 68.8% in experiment [8]; 17.9% in [9]; 102% in [10]; 103% in experiment [11]; 102% in [12]. Besides, the growth is 95.3% in [13]; 79% in [14]; 104% in experiment [15]; 104% in [16]; 89% in experiment [17]; 111% in experiment [18]. In addition, the results for the growth in [19] and in experiment [20] were 72.8% and 92.2%, respectively.

Source of the values: PubChem BioAssay (NCI).
